# Data: PubChem BioAssay (NCATS)
# Records with an inconclusive call do not appear. A number with no mark means an inactive call. Active and inactive are the calls of the source. Calls follow the shape of the dose curve; as a rule, active = well fitted activation curve with a large enough effect; inconclusive = small, poorly fitted or top-dose-only effect; inactive = flat fitted curve, though single readings scatter.
# Assay: Cell Proliferation Assay against the TMD8 Cell Line (Caspase readout at 16 hrs) (AID 651712)
# Conditions: TMD8 lymphoma cells, caspase activation luminescence; series mostly up to 46.1 µM; caspase activation: at the top concentration
# Text: One class of targeted therapeutics showing early clinical success in killing of ABC DLBCL lines are small molecule inhibitors of the Bruton tyrosine kinase (BTK) 11. Thus, we chose to investigate what additional compounds, if any, would synergize with the BTK inhibitor Ibrutinib (PCI-32765).
# Prior to any combination assays, using an NCATS developed oncology compound library called the Mechanism of Interrogation Plate (MIPE), two well studied ABC DLBCL lines (TMD8 and HBL1) were screened using a cell viability assay (CellTiterGlo) and a 12-point titration series for each single agent. These initial experiments offered insight into the concentration range that offered the best coverage of activity and non-activity to assure relevant data is generated. In addition to the viability signature associated with this library, we examined the apoptotic response of each agent versus the TMD8 line as judged by caspase 3/7 activation. Activity was assayed at both 8 and 16 hour time-points to gain an appreciation of which agents induced an apoptotic response in a reasonable timeframe from a therapeutic exposure perspective. MIPE was also assayed for single agent viability in a human mesenchymal stem cell (hMSC) line as a surrogate of each library members potential therapeutic index.
# The combination plates were then generated by choosing 20 of the best compounds from this single agent screen and plated in the presence of the BTK inhibitor. The first analysis was carried out using 6x6 dose response blocks for each of the 20 compounds. […] In addition to the cell viability assay, the parallel caspase 3/7 activation and viability in hMSC assays were carried out in the 10x10 format.
# A total of 500 log growing TMD8 cells are seeded per well in 5 uL of a RPMI with glutamine (or Glutamax), without phenol red plus 5% FBS and 1X Pen/Strep into 1536 -solid white high base tissue culture treated Greiner One Bio Plates (789173-F) using a multidrop combi dispenser and a small sterile cassette. Compounds and controls totaling 23nL per well (negative control DMSO and positive control 9.2 uM Bortezomib-final) are immediately added to the plates using a 1536 head pin tool from Kalypsys. The plates are then covered with stainless steel gasket lids from Kalypsys and incubated for either 16 hours at 37C under 95% relative humidity with 5% CO2. After the desired incubation time, the plates are removed and allowed to reach room temperature before 3 uL of the Caspase Glo reagent (Promega) is added using an Aurora Flying Reagent Dispenser Bioraptor. The plates are then spun at 1000 rpms to remove bubbles and incubated for 15 minutes at room temperature before read on a ViewLux using a luminescent filter with a 10 second exposure. The relative luciferase units are used to calculated percent activity using DMSO as 0% and Bortezomib as 100%.
# Potency is read from the fitted curve at half-maximal effect.
SMILES,caspase activation,Potency
CC(C)(N)C(=O)N[C@H](COCc1ccccc1)C(=O)N1CCC2(CC1)CN(S(C)(=O)=O)c1ccccc12,19.9%,
Nc1nc2ccc(OC(F)(F)F)cc2s1,7.17%,
Nc1nccc(-c2ccc3noc(-c4ccc(Cl)cc4)c3c2)n1,25.9%,
O=C(NOC[C@H](O)CO)c1ccc(F)c(F)c1Nc1ccc(I)cc1F,2.7%,
CCC(C)(C)C(=O)O[C@H]1C[C@@H](C)C=C2C=C[C@H](C)[C@H](CC[C@@H]3C[C@@H](O)CC(=O)O3)[C@H]21,8.95% [at 15.4 µM],
COCC(=O)NCC=Cc1ccc2ncnc(Nc3ccc(Oc4ccc(C)nc4)c(C)c3)c2c1,4.02%,
COc1ccc2nc(S(=O)Cc3ncc(C)c(OC)c3C)[nH]c2c1 (stereo not given),3.3%,
CS(=O)(=O)c1cccc(CNc2nc(Nc3ccc4c(c3)CCC(=O)N4)ncc2C(F)(F)F)c1,4.04%,
O=C(OCC#CCSc1nnc(-c2ccc3ccccc3c2)o1)c1cc2ccccc2s1,-0.0672%,
CNC(=O)c1ccccc1Sc1ccc2c(/C=C/c3ccccn3)n[nH]c2c1,2.56%,
C#Cc1cccc(Nc2ncnc3cc(OCCOC)c(OCCOC)cc23)c1,14.6%,
O=c1[nH]c(-c2ccc(C(F)(F)F)cc2)nc2c1CSCC2,6.09%,
CCC(C)n1ncn(-c2ccc(N3CCN(c4ccc(OC[C@H]5CO[C@](Cn6cncn6)(c6ccc(Cl)cc6Cl)O5)cc4)CC3)cc2)c1=O (stereo not given in full),15.3%,
C[C@]1(c2nc3c(C(N)=O)cccc3[nH]2)CCCN1,13.4%,
CN(C)c1ccc(C2Nc3ccc4ccccc4c3C3=C2C(=O)CC(C)(C)C3)cc1Br (stereo not given),25.1%,
CCOc1cc(C=C2C(=O)N(c3ccccc3)N=C2C)cc(Cl)c1OCC(=O)OC,5.73%,
N#Cc1ccc(C(c2ccc(C#N)cc2)n2cncn2)cc1,15.1%,
Cc1cnc(Nc2ccc(OCCN3CCCC3)cc2)nc1Nc1cccc(S(=O)(=O)NC(C)(C)C)c1,16.3%,
CCOc1ccc(Cc2cc([C@@H]3O[C@H](CO)[C@@H](O)[C@H](O)[C@@H]3O)ccc2Cl)cc1,2.16%,
CNC(=O)c1ccc(N2C(=S)N(c3ccc(C#N)c(C(F)(F)F)c3)C(=O)C2(C)C)cc1F,17.6%,

SMILES,caspase activation,Potency
COc1ccc(-c2oc3cc(OC)ccc3c2C(=O)c2ccc(C#N)cc2)cc1,7.02%,
CCOc1cc(C(=O)Nc2ccc(Cl)c(-c3nc4ccccc4[nH]3)c2)cc(OCC)c1OCC,17.9%,
Nc1nc2[nH]cc(CCc3ccc(C(=O)N[C@@H](CCC(=O)O)C(=O)O)cc3)c2c(=O)[nH]1,3.35%,
Cc1c(CCOc2ccc(C(=O)O)cc2)c2cc(Cl)ccc2n1C(c1ccccc1)c1ccccc1,3.63%,
CCOc1cc(N2CCC(O)CC2)ccc1Nc1ncc2c(n1)N(C)c1ccccc1C(=O)N2C,,20.9 µM (active)
Cc1cc2c(C(C)C)c(O)c(O)c(C=O)c2c(O)c1-c1c(C)cc2c(C(C)C)c(O)c(O)c(C=O)c2c1O,13.7%,
O=C1CCCC2=C1C(c1[nH]ncc1Cl)N=C(Nc1nc3ccccc3o1)N2 (stereo not given),10.2%,
Cc1csc(NC(=O)c2sc3nc4c(c(C(F)(F)F)c3c2N)CCC4)n1,-1.26%,
O=C(C=Cc1ccc(/C=C/C(=O)Nc2ccc(C3=NCCN3)cc2)cc1)Nc1ccc(C2=NCCN2)cc1,-2.63%,
Cc1cc([C@@H](C)Nc2ccccc2C(=O)O)c2nc(N3CCOCC3)cc(=O)n2c1,3.07%,
CS(=O)(=O)Oc1ccc2c(NC(N)=O)c(C(=O)c3ccc(Cl)cc3Cl)oc2c1,13.8%,
Cc1oncc1C(=O)Nc1ccc(C(F)(F)F)cc1,-10.3%,
COc1ccc(CCN2CCN(CCCc3ccccc3)CC2)cc1OC,7.82%,
Cc1cccc(-c2[nH]c(C(C)(C)C)nc2-c2ccc3nccnc3c2)n1,12.8%,
CC[C@@H](C)[C@H](NC(=O)[C@H](CC1CCCCC1)NC(=O)c1ccno1)C(=O)N1CCC2(CCc3ccccc32)CC1,15.4%,
COc1cc2nccc(Oc3ccc(NC(=O)NC4CC4)c(Cl)c3)c2cc1C(N)=O,-0.469%,
CC(C)C[C@H](NC(=O)[C@@H](O)[C@H](N)Cc1ccccc1)C(=O)O,1.05%,
Cc1n[nH]c(C)c1Cc1sc2c(c1C(=O)N1C[C@H](O)CO1)c(=O)n(C)c(=O)n2CC(C)C,12.3%,
NC(=O)C1CCCc2c1[nH]c1ccc(Cl)cc21 (stereo not given),3.45%,
COc1c(Cl)cc2c([nH]c3cnccc32)c1NC(=O)c1cccnc1C,12%,
